Sampled rows, rich in hits. Any-hit rate of the full collection: about 7.9%.
HT1080-NT tox – kills 2HG-producing HT-1080-NT fibrosarcoma cells; Potency, µM (titrated, usually from 46.1 µM), for inactives: at the highest dose activity, negative = less viability, actives largely listed as cytotoxic; AID 686970; 1.6% of 360,000 active; HT-1080-NT fibrosarcoma viability, CellTiter-Glo ATP luminescence, 48 h;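 also: NT is the 2HG producing partner of a matched IDH1 knockdown line; 0% = DMSO-treated cells and -100% = media-only wells without cells; nearly all actives have a fitted effect of over 55% in size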
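Toxicity toward the 2HG-producing NT line was scored as %Activity, normalised to DMSO and no-cell wells, from CellTiter-Glo luminescence after 48 hours' treatment.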
MCF10A rerep – induces DNA re-replication in MCF 10a normal breast cells; 2.9% of 350,000 active; Potency, µM (series often up to 46.1 µM), inactives show top-dose activity, positive = re-replication, actives largely listed as activators; MCF 10A DNA re-replication, Hoechst nuclear intensity, 48 h; AID 624296; also: % of control where 0% means no effect; nearly all actives have a fitted effect of over 50% in size
KB-V1 cytotox – KB-V1 MDR subline cytotoxicity | Potency, µM (series often up to 46.1 µM), usual class: cytotoxic | KB-V1 MDR cells viability, CellTiter-Glo, 72 h | 3.4% of 400,000 active; also: % is scaled to controls: 0 for no effect and ±100 for the full control effect; nearly all actives have a fitted effect of over 60% in size
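Compound-treated KB-V1 multidrug-resistant cells, 72 h, 37 degrees C; viability by CellTiter-Glo. Fitted qHTS curves give the values.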
KB-3-1 cytotox – kills parental KB-3-1 adenocarcinoma cells | 1.4% of 400,000 active | AID 1347075 | Potency, µM (top dose mostly 46.1 µM), actives largely listed as cytotoxic | KB-3-1 viability, CellTiter-Glo ATP luminescence, 72 h; also: % is scaled to controls: 0 for no effect and ±100 for the full control effect; nearly all actives have a fitted effect of over 60% in size
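Luminescent ATP read-out (CellTiter-Glo) measures survival of drug-naive KB-3-1 cells after 72 h compound exposure at 37 °C. Titration series was screened from lowest to highest concentration, with DMSO vehicle plates as background controls.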
SW480 rerep – inducers of DNA re-replication in SW480 colon cancer cells | SW480 DNA re-replication, Hoechst DNA content imaging, 48 h | Potency, µM (highest dose often 46.1 µM), inactives show top-dose re-replication activation, hits mostly activators | 1.8% of 340,000 active; also: % of control where 0% means no effect; nearly all actives have a fitted effect of over 55% in size
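Per well, 250 cells were exposed to pinned compound for 48 hr. Nuclear DNA was visualised with Hoechst (40 min, 37 C) and total object intensity recorded by fluorescence scanning.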
HT1080 IDH1KD tx – HT-1080 IDH1 knockdown cell toxicity (counter line); 2% of 360,000 active; Potency, µM (doses to about 46.1 µM), for the others: top-dose activity, negative = toxicity, actives largely listed as cytotoxic; HT-1080 IDH1 knockdown viability, ATP luminescence, 48 h;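 also: 0% = DMSO wells and -100% = cell-free medium wells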
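Using the IDH1-knockdown HT-1080 line run in the same batch and compound series as the NT line, viability after 48 h at 37 °C was determined by CellTiter-Glo luminescence and expressed as % activity.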
Active calls of the source: *; i = inactive; ? = inconclusive; . = not tested or not shown; [ ] = remark or other dose. Calls follow the shape of the dose curve; as a rule, active = well fitted curve in the direction sought with a large enough effect; inconclusive = small, poorly fitted or top-dose-only effect, or another doubt; inactive = no such curve, though single readings can be large; an effect the other way counts as inactive or inconclusive. Potency is read from the fitted curve at half-maximal effect.

SMILES | HT1080-NT tox | MCF10A rerep | KB-V1 cytotox | KB-3-1 cytotox | SW480 rerep | HT1080 IDH1KD tx
COc1ccc(CC(=O)Nc2ccc(-c3nnc(-c4ccccc4)o3)cc2)cc1OC | 16.3% | -5.5% | ? | i | 4.5% | 11.9%
CSc1ccccc1OCc1cc(C(=O)N2CCN(C3CCCC3)C(=O)C2)no1 | -4.2% | 0.6% | 14.6µM* | i | -2.9% | -8.9%
COc1ccc(OC)c(Nc2nc(N)nc(CSc3nnc(N)s3)n2)c1 | 1.9% | -10.2% | i | i | -9.3% | 3.9%
O=C(CN1C(=O)COc2ccc(S(=O)(=O)N3CCOCC3)cc21)N1CCN(c2cccc(C(F)(F)F)c2)CC1 | . | . | ? | i | . | .
N=c1c(S(=O)(=O)c2ccc(Br)cc2)cc2c(=O)n3ccccc3nc2n1CCN1CCOCC1 | 3.5% | 16.4µM* | i | i | ? | 18.0%
CC(C)C(NC(=O)c1ccc(Cl)cc1)C(=O)NC1=NCCS1 (stereo not given) | -1.2% | 4.2% | 20.6µM* | i | -6.6% | 0.4%
Cc1ccnc2c1ccc1c(C)ccnc12 | 13µM* | 18.7% | ? | ? | 13.9% | 14.6µM*
O=C(c1ccco1)N1CCN(C(=O)c2cc3sccc3n2Cc2ccccc2)CC1 | -21.8% | -6.2% | 2.06µM* | ? | -2.2% | ?
COC(=O)c1cc(O)cc(OC)c1C(=O)c1c(O)cc(C)cc1O | -3.7% | ? | i | i | 5.2% | -7.9%
CCCS(=O)(=O)Nc1cccc(-c2ccc3nnc(C)n3n2)c1 | -15.6% | -4.1% | i | i | 18.4µM* | -1.4%
C=CCn1c(SCC(=O)Nc2ccc3c(c2)OCO3)nnc1-c1ccccc1OC | -19.7% | -0.9% | i | i | -1.0% | -25.6%
CCCCOC(=O)NC1CCc2cc(OC)c(OC)c(OC)c2-c2ccc(SC)c(=O)cc21 (stereo not given) | 0.0082µM* | ? | 0.291µM* | 0.146µM* | ? | 0.0092µM*
COc1ccc(C)cc1NC(=O)c1nnn(Cc2cccc(C(F)(F)F)c2)c1N | -24.6% | 2.06µM* | i | ? | 11.2% | ?
OC(c1cccc(Cl)c1)c1nc(-c2cccc3cccnc23)cs1 (stereo not given) | 17.7% | . | i | i | . | 1.9%
O=C(CSc1ncn(-c2ccccc2)n1)Nc1nc2ccccc2s1 | -14.0% | ? | 18.4µM* | i | 18.6% | -6.9%
COc1ccccc1N1CCN(C(c2cccs2)C(C)NS(=O)(=O)c2ccccc2)CC1 (stereo not given) | -2.6% | -5.1% | i | ? | -2.0% | -9.0%
CCc1cccc(C)c1NC(=O)CN1C(=O)c2ccccc2Sc2ncccc21 | . | . | i | i | . | .
COCCn1c(SCc2ccc(F)cc2)nc2c1c(=O)[nH]c(=O)n2C | -14.8% | 0.461µM* | i | i | 7.6% | 0.8%
CCOC(=O)c1cc(-c2ccc(OC)cc2)nn1Cc1ccccc1 | . | . | i | i | . | .
O=C(Cn1cc(S(=O)(=O)c2ccc(F)cc2)c(=O)c2cc3c(cc21)OCO3)Nc1ccccc1 | . | . | i | i | . | .
c1ccc(CN2CCC(N3CCC(N4CCCCCC4)CC3)CC2)cc1 | -19.4% | ? | i | i | ? | -4.4%
CCOC(=O)C1=CC[C@@H](c2cccc(Br)c2)N(S(=O)(=O)c2ccc(F)cc2)[C@H]1c1cccc(Cl)c1 | -0.5% | . | ? | ? | . | -5.7%
Cn1ncc2ccc(-c3ccc4ncnc(NCc5cccs5)c4c3)cc21 | . | . | i | ? | . | .
CCn1nc(C(=O)OC(C(=O)c2c[nH]c3ccccc23)c2ccccc2)c2ccccc2c1=O (stereo not given) | ? | 2.3% | 11.6µM* | i | 15.1% | ?
O=Cc1cccc(C=O)c1 | . | . | i | i | . | .
Cc1cc(C)n(-c2nc(NCC(C)O)c3c4c(sc3n2)COC(C)(C)C4)n1 (stereo not given) | ? | -2.0% | i | i | ? | ?
CCOc1ccc(CCNC(=O)CN(C)S(=O)(=O)c2cccs2)cc1OCC | -2.9% | 6.3% | 4.61µM* | i | 1.0% | 1.4%
COc1ccc(-c2csc(/C(C#N)=C/Nc3ccc4c(c3)OCCO4)n2)cc1 | 16.6% | 2.06µM* | i | i | 2.31µM* | -0.6%
